Shown are actives, neighbours in structure and some others; about 8.5% of the full set was active somewhere.
JMJD2E inh – qHTS Assay for Inhibitors of Human Jumonji Domain Containing 2E (JMJD2E); JMJD2E catalytic domain, FDH-coupled NADH fluorescence (FDH is formaldehyde dehydrogenase); actives 1.6% (n = 230,000); Potency, µM (series often up to 57.1 µM), actives largely listed as inhibitors; also: nearly all actives have a fitted effect of over 50% in size
Target sequence (B2RXH2 1-337 limits assumed): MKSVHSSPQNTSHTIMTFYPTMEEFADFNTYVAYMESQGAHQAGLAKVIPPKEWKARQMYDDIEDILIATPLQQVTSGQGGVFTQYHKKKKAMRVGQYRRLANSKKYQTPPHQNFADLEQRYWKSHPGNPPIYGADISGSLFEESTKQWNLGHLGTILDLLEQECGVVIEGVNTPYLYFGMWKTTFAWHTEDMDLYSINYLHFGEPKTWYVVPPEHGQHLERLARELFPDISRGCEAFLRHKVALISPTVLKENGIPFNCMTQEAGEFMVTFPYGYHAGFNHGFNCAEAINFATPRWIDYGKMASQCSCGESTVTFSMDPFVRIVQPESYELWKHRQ
ALDH1A1 block – qHTS Assay for Inhibitors of Aldehyde Dehydrogenase 1 (ALDH1A1); Aldehyde dehydrogenase 1A1 (Homo sapiens), P00352; Purified ALDH1A1, NADH fluorescence, propionaldehyde substrate; Potency, µM (doses to about 75.3 µM), usual class: inhibitors; actives 7.3% (n = 220,000)
Coupling enz – qHTS Assay for Inhibitors of Fructose-1,6-bisphosphate Aldolase from Giardia Lamblia: Coupling assay counterscreen; actives 0.67% (n = 290,000); AID 2472, 2010; activity change, negative = inhibition, % at 58.2 µM, hits read low; coupling enzyme system counterscreen, AmpLite Red fluorescence; in the data active = activity change below about -30%
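Fluorescence at 525 nm excitation and 598 nm emission measured inhibition of the coupled detection system without aldolase. Compounds (at 57.5 uM final) were preincubated 10 min at room temperature with coupling enzyme reagent before a 20 min substrate/AmpLite Red step.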
NPSR antagonist – qHTS Assay for Antagonists of the Neuropeptide S Receptor: cAMP Signal Transduction; Q6W5P4; Potency, µM (highest dose often 38.3 µM), most hits filed as inhibitors; actives 1% (n = 220,000); CHO-NPSR cells, cAMP TR-FRET, antagonist mode; AID 1461, 2008; active = well fitted curve in the direction sought with a large enough effect; inconclusive = small, poorly fitted or top-dose-only effect, or another doubt; inactive = no such curve, though single readings can be large; an effect the other way counts as inactive or inconclusive; also: nearly all actives have a fitted effect of over 50% in size
Target sequence (Q6W5P4 whole entry, looked up): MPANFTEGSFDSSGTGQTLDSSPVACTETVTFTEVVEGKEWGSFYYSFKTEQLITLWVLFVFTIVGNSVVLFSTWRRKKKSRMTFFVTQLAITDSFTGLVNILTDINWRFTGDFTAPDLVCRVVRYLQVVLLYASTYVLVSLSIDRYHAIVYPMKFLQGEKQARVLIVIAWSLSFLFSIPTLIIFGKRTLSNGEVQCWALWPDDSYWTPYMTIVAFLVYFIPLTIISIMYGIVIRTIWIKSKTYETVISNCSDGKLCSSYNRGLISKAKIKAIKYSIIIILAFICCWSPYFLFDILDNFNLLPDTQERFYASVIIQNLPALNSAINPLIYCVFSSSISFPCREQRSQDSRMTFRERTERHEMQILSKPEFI
Sfp PPTase inh – qHTS Assay for Inhibitors of Bacillus subtilis Sfp phosphopantetheinyl transferase (PPTase) | 4'-phosphopantetheinyl transferase ffp (Bacillus subtilis), Q9F4F7 | Biochemical Sfp PPTase activity, qHTS | Potency, µM, actives largely listed as inhibitors | actives 3.5% (n = 310,000); active = well fitted curve in the direction sought with a large enough effect; inconclusive = small, poorly fitted or top-dose-only effect, or another doubt; inactive = no such curve, though single readings can be large; an effect the other way counts as inactive or inconclusive;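 also: the enzyme is Sfp with the accession as filed and its product quenches rhodamine fluorescence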
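Compounds were incubated with enzyme (final 15 nM) for 15 min at room temperature before substrate addition started the reaction. Fluorescence at 525 nm excitation, 598 nm emission was recorded immediately and after 30 minutes.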
GoLoco inh red – qHTS Assay for Inhibitors of RGS12 GoLoco Motif Activity (Red Fluorophore); Guanine nucleotide-binding protein G(i) subunit alpha-1 (Homo sapiens), P63096; actives 0.44% (n = 230,000); Potency, µM (titrated, usually from 61.6 µM), actives largely listed as inhibitors; AID 880, 2007; Gai1:RGS12 GoLoco peptide FP, rhodamine, 10 min; active = well fitted inhibition curve with a large enough effect, not every such curve was filed as active; inactive = no such curve, though single readings can be large or run the other way; also: nearly all actives have a fitted effect of over 30% in size
Hits are given with their value. Unless noted, calls follow the shape of the dose curve; as a rule, active = well fitted inhibition curve with a large enough effect (not every such curve was filed as active); inconclusive = small, poorly fitted or top-dose-only effect, or another doubt; inactive = no such curve, though single readings can be large or run the other way.

`Clc1ccc(-c2nc(Cc3ccccc3Cl)no2)cc1` gave JMJD2E inh inactive, ALDH1A1 block inactive, Coupling enz inactive, NPSR antagonist inactive, Sfp PPTase inh inactive and GoLoco inh red inactive.
For CN(C)S(=O)(=O)c1cccc(NC(=O)COC(=O)c2ccc([N+](=O)[O-])o2)c1 the results were JMJD2E inh inactive, ALDH1A1 block 20µM, Coupling enz inactive, NPSR antagonist inactive, Sfp PPTase inh inactive and GoLoco inh red inactive.
For O=C(O)C[C@@H]1C(=O)O[C@@H]2C(COC(=O)c3cc(O)c(O)c(O)c3)O[C@@H](OC(=O)c3cc(O)c(O)c(O)c3)[C@@H](OC(=O)c3cc(O)c(O)c4c3[C@H]1[C@H](O)C(=O)O4)[C@H]2OC(=O)c1cc(O)c(O)c(O)c1 (stereo not given in full) the results were JMJD2E inh 0.71µM, Coupling enz inactive, NPSR antagonist inactive, Sfp PPTase inh 45µM and GoLoco inh red inactive.
For Cc1nc(SC2CC(=O)N(c3ccc([N+](=O)[O-])cc3)C2=O)nc2c1CCCC2 (stereo not given) the results were JMJD2E inh inactive, ALDH1A1 block 1.8µM, NPSR antagonist inactive, Sfp PPTase inh inactive and GoLoco inh red inactive.
For COC(=O)CN1C(=O)C(O)(CC(=O)c2cccc(Br)c2)c2ccccc21 (stereo not given) the results were JMJD2E inh inactive, ALDH1A1 block 0.562µM, Coupling enz inactive, NPSR antagonist inactive, Sfp PPTase inh inactive and GoLoco inh red inactive.
Screening CCOc1ccc(/C=C2\SC(=S)N(C)C2=O)cc1OC returned JMJD2E inh inactive, ALDH1A1 block inactive, Coupling enz inactive, NPSR antagonist inactive, Sfp PPTase inh inactive and GoLoco inh red inactive.
`Cc1ccc(C(=O)CC2(O)C(=O)N(Cc3ccccc3Cl)c3ccccc32)o1` (stereo not given) gave JMJD2E inh inactive, ALDH1A1 block 3.5µM, Coupling enz inactive, NPSR antagonist inactive, Sfp PPTase inh inactive and GoLoco inh red inactive.
`O=C(NCCc1ccccn1)c1cc2ccccc2o1` gave Coupling enz inactive and Sfp PPTase inh inactive.
For CCc1nn(CC(=O)N2CCN(c3ccc(F)cc3)CC2)c(=O)c2cc3occc3n12 the results were Sfp PPTase inh inactive.
Screening Cc1cc(C(=O)NC2CC(C)(C)Cc3c2cnn3-c2ccc(F)cc2)no1 (stereo not given) returned Sfp PPTase inh inactive.
Screening CCOC(=O)C1=C(C)OC(N)=C(C#N)C1c1c(C)nn(-c2ccccc2)c1Cl (stereo not given) returned JMJD2E inh inconclusive, ALDH1A1 block inactive, Coupling enz -51, NPSR antagonist inactive, Sfp PPTase inh 56µM and GoLoco inh red inactive.
`CCn1c2ccccc2c2cc(NC(=O)CSc3nnc(-c4cccc(C)c4)o3)ccc21` gave JMJD2E inh inactive, ALDH1A1 block 17.8µM, Coupling enz inactive, NPSR antagonist inactive, Sfp PPTase inh inactive and GoLoco inh red inactive.
For Cc1ccn2cc(-c3ccc(O)c(O)c3)nc2c1 the results were Coupling enz inactive and Sfp PPTase inh 50µM.
For CNc1oc(-c2ccccc2)nc1S(=O)(=O)c1ccc(C)cc1 the results were Sfp PPTase inh inactive.
For CCOCCOc1cccc(C(=O)NC(c2ccccc2)c2ccccc2)c1 the results were Coupling enz inactive and Sfp PPTase inh inactive.
CCc1ccc(CNc2ccc(N3CCN(C(C)=O)CC3)cc2)cc1 was read as JMJD2E inh inconclusive, ALDH1A1 block 22µM, Coupling enz inactive, NPSR antagonist inactive, Sfp PPTase inh 35µM and GoLoco inh red inactive.
COc1c(C2=CC(=O)N(C)C2=O)c2c(n1C)C(=O)c1ccccc1C2=O was read as JMJD2E inh inactive, ALDH1A1 block inactive, Coupling enz -35, Sfp PPTase inh 25µM and GoLoco inh red inactive.
`Cc1c(NS(=O)(=O)c2ccccc2)cc(Cl)c(O)c1C` gave JMJD2E inh inactive, ALDH1A1 block 22µM, Coupling enz inactive, NPSR antagonist inactive, Sfp PPTase inh inconclusive and GoLoco inh red inactive.
For CN(C(=O)c1cc(S(=O)(=O)N2CCOCC2)cs1)c1ccccc1 the results were Coupling enz inactive and Sfp PPTase inh inactive.
CCOc1cc2c3c(c1)C(C)CC(C)(C)N3C(=O)C2=O (stereo not given) was read as JMJD2E inh inactive, ALDH1A1 block 0.4µM, Coupling enz inactive, NPSR antagonist inconclusive, Sfp PPTase inh inactive and GoLoco inh red inactive.
Screening COc1ccc(OC)c(C(c2nnnn2Cc2ccco2)N2CCN(C)CC2)c1 (stereo not given) returned JMJD2E inh inactive, ALDH1A1 block inactive, Coupling enz inactive, NPSR antagonist inactive, Sfp PPTase inh inactive and GoLoco inh red inactive.
`CCCCNC(C(=O)Nc1cccc(S(=O)(=O)N2CCOCC2)c1)c1ccccc1` (stereo not given) gave JMJD2E inh inactive, ALDH1A1 block 13µM, Coupling enz inactive, NPSR antagonist inactive, Sfp PPTase inh inactive and GoLoco inh red inactive.
COc1cccc(N2CCN(c3ncnc4c3cnn4-c3ccc(C)cc3C)CC2)c1 was read as JMJD2E inh inconclusive, ALDH1A1 block inconclusive, Coupling enz inactive, NPSR antagonist 10µM, Sfp PPTase inh inactive and GoLoco inh red inactive.
For O=C(NCCN1CCN(C(=O)c2cccc(Br)c2)CC1)C(=O)Nc1ccc(Br)cc1 the results were Coupling enz inactive and Sfp PPTase inh inactive.
For Cn1c2ccccc2c(=O)c2c(=O)n(Cc3ccco3)c(-c3ccc(Cl)cc3Cl)nc21 the results were JMJD2E inh inconclusive, ALDH1A1 block inconclusive, Coupling enz inactive, NPSR antagonist inconclusive, Sfp PPTase inh 8.9µM and GoLoco inh red inactive.
Screening O=C(Nc1cccn2ncnc12)C(F)(F)F returned JMJD2E inh inactive, ALDH1A1 block inactive, Coupling enz inactive, NPSR antagonist inactive, Sfp PPTase inh inactive and GoLoco inh red inactive.
COCCCN=C1NN=C(c2cc(C)n(-c3ccccc3F)c2C)CS1 was read as JMJD2E inh 32µM, ALDH1A1 block 25µM, Coupling enz inactive, NPSR antagonist inactive, Sfp PPTase inh inconclusive and GoLoco inh red inactive.
`COc1ccc(/C=C2/CCOC2=O)cc1` gave JMJD2E inh inactive, ALDH1A1 block inactive, Coupling enz inactive, NPSR antagonist inactive, Sfp PPTase inh inactive and GoLoco inh red inactive.
For Cc1ccnc(SCC(=O)c2cccc([N+](=O)[O-])c2)n1 the results were JMJD2E inh inactive, ALDH1A1 block 32µM, Coupling enz inactive, NPSR antagonist inactive, Sfp PPTase inh 50µM and GoLoco inh red inactive.
Screening Cc1ccc(C(=O)[C@@H]2[C@H]3C4COC(O4)C(=O)[C@@H]3[C@H]3C=Cc4ccccc4N32)cc1 (stereo not given in full) returned JMJD2E inh inactive, ALDH1A1 block inconclusive, Coupling enz inactive, Sfp PPTase inh inactive and GoLoco inh red inactive.
`COc1ccccc1CCNC(=O)C(=O)NCC1OCCN1S(=O)(=O)c1ccc(C)cc1` (stereo not given) gave Coupling enz inactive and Sfp PPTase inh inactive.

Screening data: PubChem BioAssay, National Center for Advancing Translational Sciences (NCATS)
